Bioassay records from PubChem BioAssay.
C diff HTS: blocks growth of Clostridium difficile; Clostridium difficile clinical isolate growth, OD600, 24 h; active compounds read low; growth activity, negative = inhibition, % at 16 µg/mL (by protocol); actives 0.25% (n = 86,000);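 active means mean growth activity at or below -80% and every replicate also at or below -80%; inconclusive means mean at or below -80% but some replicate above -80%; inactive means mean growth activity above -80%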;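 further: 0% = DMSO wells and -100% = levofloxacin 16 µg/mL wells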
Pf Dd2 inh: blocks growth of Plasmodium falciparum Dd2 parasites; actives 2.3% (n = 94,000); activity change, % at 10 µM; AID 1159554; P. falciparum Dd2 growth, SYBR Green, 72 h; active compounds read low; in the data active means activity change below about -80%; inconclusive means no clear call, values can overlap the other calls
T cruzi growth-1: blocks T. cruzi growth in NIH3T3 culture; T. cruzi beta-gal in NIH3T3, GalScreen luminescence, 90 h; inhibition, % at 8.34 µM; actives 5.9% (n = 77,000); AID 624255;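 active means mean inhibition above about 93%, with at least 55% of replicates each passing it, limit read from the data, passing the limit was not always enough; inconclusive means only one of those two conditions holds; inactive means neither condition holds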
T cruzi growth-2: inhibitors of T. cruzi proliferation; inhibition, % at 8.35 µM; T. cruzi beta-gal in NIH3T3, GalScreen luminescence, 90 h; shares compounds with T cruzi growth-1; actives 72% (n = 5,600);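 active means mean replicate inhibition above about 95% and at least 55% of replicates individually reaching it, limit read from the data; inconclusive means only one of the two criteria is met; inactive means neither criterion is met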
T cruzi growth-3: blocks T. cruzi growth in NIH3T3 host cells | shares compounds with T cruzi growth-1 | T. cruzi beta-gal in NIH3T3, GalScreen luminescence, 90 h | actives 21% (n = 5,600) | inhibition, % at 2.09 µM | AID 651740;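 active means mean inhibition above about 95%, with at least 55% of replicates also reaching it, limit read from the data; inconclusive means meets just one of the two conditions; inactive means meets neither condition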;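 further: plate controls were neutral control median for no effect and positive control median for full effect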
3T3 cytotox: cytotoxicity in mouse NIH/3T3 fibroblasts. shares compounds with T cruzi growth-1. NIH/3T3 viability, CellTiter-Glo ATP luminescence, 90 h. cytotoxicity (signal decrease), % at 8.35 µM. actives 14% (n = 5,600). AID 651742;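 active means mean signal decrease across replicates above about 35% based on untreated-well scatter, with enough replicates individually passing, limit read from the data; inconclusive means no rule stated though some were filed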;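 further: 0% = median of neutral control wells and 100% = median of positive control wells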
NIH3T3 tox 2: kills mouse NIH/3T3 fibroblasts; NIH/3T3 viability, CellTiter-Glo ATP luminescence, 90 h; AID 651744; shares compounds with T cruzi growth-1; inhibition, % at 24.9 µM; actives 56% (n = 5,600);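 active means mean loss of cell viability signal at or above a set limit, and enough replicates individually reaching it; inconclusive means meets only the mean limit or only the replicate share; inactive means meets neither condition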;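 further: 0% = median of neutral control wells and 100% = median of positive control wells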
* = called active by the depositor. Only some compounds are listed: those with a hit (about 6.7% of all), similar ones and a draw of the others.

Screening CCC(=O)N1C[C@@H](C)[C@@H](OC)CN(C)C(=O)c2cc(NC(=O)c3ccccc3)ccc2OC[C@@H]1C returned Pf Dd2 inh -37 and T cruzi growth-1 -17.
`C[C@@H]1CN([C@@H](C)CO)C(=O)CCCn2nncc2CO[C@@H]1CN(C)Cc1ccc(C(=O)Nc2ccccc2N)cc1` gave Pf Dd2 inh 0 and T cruzi growth-1 82.
`COc1ccc(-c2ccccc2[C@@H]2[C@@H](CO)N(C(=O)NC3CCCC3)[C@H]2C#N)cc1` gave C diff HTS 2 and Pf Dd2 inh -20.
For CN(C)C(=O)c1ccc(-c2ccc([C@H]3[C@@H](CO)N4CCCCN(C(=O)C5CC5)C[C@@H]34)cc2)cc1 the results were C diff HTS 5, Pf Dd2 inh -23 and T cruzi growth-1 66.
For Cc1ccc(S(=O)(=O)N(C)C[C@@H]2OCCCC[C@@H](C)Oc3ccc(NC(=O)c4ccccc4)cc3C(=O)N([C@@H](C)CO)C[C@H]2C)cc1 the results were Pf Dd2 inh -81*, T cruzi growth-1 100*, T cruzi growth-2 108*, T cruzi growth-3 22, 3T3 cytotox 33 and NIH3T3 tox 2 31*.
`COc1ccc(S(=O)(=O)N[C@@H]2CC[C@@H](CC(=O)N3CCc4ccccc4C3)O[C@H]2CO)cc1` gave C diff HTS 1, Pf Dd2 inh -26 and T cruzi growth-1 30.
`COc1ccccc1NC(=O)N1CCCCN2[C@H](C1)[C@H](c1ccc(-c3cccc(C)c3)cc1)[C@@H]2CO` gave C diff HTS 29, Pf Dd2 inh -6 and T cruzi growth-1 92.
O=C(C[C@H]1CC[C@H]2[C@@H](COC[C@@H](O)CN2Cc2ccc(Oc3ccccc3)cc2)O1)Nc1nccs1 was read as C diff HTS 13, Pf Dd2 inh -33, T cruzi growth-1 152*, T cruzi growth-2 102*, T cruzi growth-3 18, 3T3 cytotox -4 and NIH3T3 tox 2 17.
COc1ccc(S(=O)(=O)N(C)C[C@@H]2Oc3ncc(-c4ccncc4)cc3C(=O)N([C@H](C)CO)C[C@H]2C)cc1 was read as C diff HTS 2, Pf Dd2 inh -60 and T cruzi growth-1 70.
`C[C@@H]1CN([C@@H](C)CO)C(=O)Cc2cc(NC(=O)Nc3cccc4ccccc34)ccc2O[C@H]1CN(C)Cc1ccc(Oc2ccccc2)cc1` gave C diff HTS 10, Pf Dd2 inh -47, T cruzi growth-1 inconclusive, T cruzi growth-2 105*, T cruzi growth-3 107*, 3T3 cytotox 21 and NIH3T3 tox 2 21.
For COc1cccc(C#Cc2cnc3c(c2)C(=O)N([C@H](C)CO)C[C@@H](C)[C@@H](CN(C)C)O3)c1 the results were C diff HTS -2, Pf Dd2 inh -26 and T cruzi growth-1 90.
Screening COc1ccc(NC(=O)N2CCCCN3[C@H](CO)[C@H](c4ccc(-c5ccccc5F)cc4)[C@@H]3C2)cc1 returned C diff HTS -15, Pf Dd2 inh -85* and T cruzi growth-1 30.
For COc1ccccc1-c1ccc2c(c1)O[C@H](CN(C)CC1CC1)[C@H](C)CN([C@@H](C)CO)S2(=O)=O the results were Pf Dd2 inh -66 and T cruzi growth-1 40.
Screening CC(C)C#Cc1ccc2c(c1)O[C@@H](CN(C)Cc1ccncc1)[C@@H](C)CN([C@H](C)CO)S2(=O)=O returned C diff HTS 9, Pf Dd2 inh -10, T cruzi growth-1 107*, T cruzi growth-2 94, T cruzi growth-3 85, 3T3 cytotox 17 and NIH3T3 tox 2 inconclusive.
Screening COc1cccc(C(=O)Nc2ccc3c(c2)OC[C@H](C)N(C(=O)C2CCCC2)C[C@@H](C)[C@H](OC)CN(C)C3=O)c1 returned T cruzi growth-1 -17.
For CCc1csc(N2[C@H](C#N)[C@@H](c3ccc(-c4cccc(F)c4)cc3)[C@@H]2CO)n1 the results were C diff HTS 5, Pf Dd2 inh -16, T cruzi growth-1 98*, T cruzi growth-2 111*, T cruzi growth-3 81, 3T3 cytotox 21 and NIH3T3 tox 2 96*.
Screening CCNC(=O)Nc1ccc2c(c1)C(=O)N(C)[C@H]1CC[C@@H](CC(=O)NCCN3CCCC3)O[C@H]1CO2 returned C diff HTS -4, Pf Dd2 inh 13 and T cruzi growth-1 10.
C[C@H]1CN([C@@H](C)CO)S(=O)(=O)c2ccc(-c3ccc(F)cc3)cc2O[C@@H]1CN(C)C(=O)C1CCCCC1 was read as C diff HTS 14, Pf Dd2 inh -15, T cruzi growth-1 99*, T cruzi growth-2 95*, T cruzi growth-3 69, 3T3 cytotox 10 and NIH3T3 tox 2 53*.
`C[C@@H]1CCCCO[C@@H](CN(C)C(=O)Cc2ccccc2)[C@@H](C)CN([C@@H](C)CO)C(=O)c2cc(NS(=O)(=O)c3ccccc3)ccc2O1` gave Pf Dd2 inh 15.
Screening O=C(NC[C@@H]1CC[C@H]2[C@H](CN2S(=O)(=O)c2ccccc2)O1)NC1CCCCC1 returned C diff HTS -3 and Pf Dd2 inh 15.
Cc1noc(C)c1NC(=O)N(C)C[C@@H]1OCc2ccccc2-c2ccccc2C(=O)N([C@H](C)CO)C[C@@H]1C was read as C diff HTS -2, Pf Dd2 inh -5 and T cruzi growth-1 6.
Screening COc1cccc(C(=O)Nc2ccc3c(c2)C(=O)N(C)[C@@H]2CC[C@@H](CC(=O)NCc4ccc(F)cc4)O[C@H]2CO3)c1 returned C diff HTS 15, Pf Dd2 inh -26 and T cruzi growth-1 10.
For COCC(=O)N1[C@H](CO)[C@H]2c3ccccc3N(C(=O)c3ccccc3)C[C@H]21 the results were C diff HTS 5, Pf Dd2 inh 3 and T cruzi growth-1 0.
Screening OC[C@@H]1[C@@H](c2ccc(-c3ccc(F)cc3)cc2)[C@H]2CN(Cc3cccnc3)CCCCN12 returned C diff HTS -2, Pf Dd2 inh -45, T cruzi growth-1 113*, T cruzi growth-2 53, T cruzi growth-3 20, 3T3 cytotox 28 and NIH3T3 tox 2 102*.
Screening C[C@H](CO)N1C[C@H](C)[C@@H](CN(C)Cc2ccncc2)Oc2cc(-c3ccccc3)ccc2S1(=O)=O returned Pf Dd2 inh -22 and T cruzi growth-1 61.
Screening COc1ccccc1NC(=O)N1CCCCN2[C@H](CO)[C@H](c3ccc(-c4ccc(C)cc4)cc3)[C@@H]2C1 returned C diff HTS -5, Pf Dd2 inh -11 and T cruzi growth-1 87.
